The values that follow come from article PMC11062922 (Nature Chemical Biology, 2023).

Structures are written as SMILES. Read-outs that look alike come from different tables or passages of the source.

Design in all cases: species or system human, MV4-11 + K-562 + COLO205 + SK-N-BE2 + OVCAR-8
The test system of one experiment is ACVR1B. The following applies: read-out: apparent Kd, n = 1.
The next experiment relates to CSNK1A1. The note with it: read-out: apparent Kd, n = 1.
The subject of the next experiment is CSNK1D. The note with it: read-out: apparent Kd, n = 1.
The next experiment has as its system CSNK1E. The note with it: read-out: apparent Kd, n = 1.
The next experiment concerns MAP2K4. The note with it: read-out: apparent Kd; compound concentrations:100 nM and 1000 nM (sheet 'Samples'); n = 1.
The test system of another experiment is ADCK3. The following applies: read-out: apparent Kd; compound concentrations:100 nM and 1000 nM (sheet 'Samples'); n = 1.
A further experiment deals with ACVR2B. The note with it: read-out: apparent Kd; compound concentrations: 100 nM and 1000 nM (sheet 'Samples'), CATDS: 9.05518688532823E-2; n = 1.
A further experiment relates to OPA1. The following applies: read-out: apparent Kd; compound concentrations: 100 nM and 1000 nM (sheet 'Samples'), CATDS: 7.7038231613769201E-2; n = 1.
For another experiment, the system named is PRKD2. The following applies: read-out: apparent Kd; compound concentrations: 100 nM and 1000 nM (sheet 'Samples'), CATDS: 0.11729729568005599; n = 1.
Another experiment relates to PRKD3. The note with it: read-out: apparent Kd; compound concentrations: 100 nM and 1000 nM (sheet 'Samples'), CATDS: 0.118060499220425; n = 1.
A further experiment deals with RIPK2. The note with it: read-out: apparent Kd, compound concentrations: 100 nM and 1000 nM (sheet 'Samples'), n = 1.
For the next experiment, the system named is TGFBR1. The following applies: read-out: apparent Kd, compound concentrations: 100 nM and 1000 nM (sheet 'Samples'), n = 1.
The subject of the next experiment is TGFBR2. The note with it: read-out: apparent Kd; compound concentrations: 100 nM and 1000 nM (sheet 'Samples'), CATDS: 8.4852154522950404E-2; n = 1.
For another experiment, the system named is AKT3. The following applies: read-out: apparent Kd; compound concentrations: 100 nM and 1000 nM (sheet 'Samples'), CATDS: 5.7187277937225903E-2; n = 1.
Another experiment relates to CIT. The following applies: read-out: apparent Kd; compound concentrations: 100 nM and 1000 nM (sheet 'Samples'), CATDS: 5.03714140810754E-2; n = 1.
The next experiment deals with MAPK10. The following applies: read-out: apparent Kd; compound concentrations: 100 nM and 1000 nM (sheet 'Samples'), CATDS: 8.4251059270540496E-2; n = 1.
The next experiment concerns MAPK14. The following applies: read-out: apparent Kd, n = 1.
A further experiment deals with MAPK9. The following applies: read-out: apparent Kd; compound concentrations: 100 nM and 1000 nM (sheet 'Samples'), CATDS: 7.1166451805227196E-2; n = 1.
The subject of a further experiment is MAPKAPK2. The note with it: read-out: apparent Kd, n = 1.
A further experiment deals with MYLK3. The following applies: read-out: apparent Kd; compound concentrations: 100 nM and 1000 nM (sheet 'Samples'), CATDS: 7.2718608613227403E-2; n = 1.
The next experiment relates to CLK1. The following applies: read-out: apparent Kd; compound concentrations:100 nM and 1000 nM (sheet 'Samples'); n = 1.
The test system of a further experiment is CLK4. The following applies: read-out: apparent Kd; compound concentrations:100 nM and 1000 nM (sheet 'Samples'); n = 1.
In the next experiment the test system is DYRK1A. The note with it: read-out: apparent Kd; compound concentrations:100 nM and 1000 nM (sheet 'Samples'); n = 1.
The test system of another experiment is ILK. The following applies: read-out: apparent Kd; compound concentrations:100 nM and 1000 nM (sheet 'Samples'); n = 1.
The next experiment deals with MAP2K1. The note with it: read-out: apparent Kd; compound concentrations:100 nM and 1000 nM (sheet 'Samples'); n = 1.
The test system of another experiment is MAP2K2. The following applies: read-out: apparent Kd; compound concentrations:100 nM and 1000 nM (sheet 'Samples'); n = 1.
A further experiment has as its system NNT. The note with it: read-out: apparent Kd; compound concentrations:100 nM and 1000 nM (sheet 'Samples'); n = 1.
The subject of another experiment is PIP4K2C. The following applies: read-out: apparent Kd; compound concentrations:100 nM and 1000 nM (sheet 'Samples'); n = 1.
The subject of a further experiment is STK26. The following applies: read-out: apparent Kd; compound concentrations:100 nM and 1000 nM (sheet 'Samples'); n = 1.
Where [1] appears, read: compound concentrations:100 nM and 1000 nM (sheet 'Samples').

Take `Cl.c1ccc(-c2nc3n(c2-c2ccc4c(c2)OCO4)CCC3)nc1` [SB-400868-A]: the potency estimated from few doses in the experiment on ACVR1B (setting [1]) is 87 nM; in the experiment with CSNK1A1 (setting [1]), 369 nM; in the experiment on CSNK1D (setting [1]), 150 nM; with CSNK1E (setting [1]), 262 nM; in the experiment on MAP2K4, 1900 nM.

Take `COc1ccc2cc(-c3c(-c4ccncc4)nc(-c4ccc(S(C)(=O)=O)cc4C)n3C)ccc2c1` [SB-633825]: the potency estimated from few doses in the experiment on ACVR1B (setting [1]) was 686 nM; in the experiment with ADCK3, 803 nM.

Consider `Cc1ccnc2ccc(-c3sc(N)nc3-c3ccccn3)nc12` [GW777257X], for which the potency estimated from few doses in the experiment with ACVR1B (compound concentrations: 100 nM and 1000 nM (sheet 'Samples'), CATDS: 0.44095653710551203) was 5.66 nM; in the experiment on ACVR2B, 854 nM; in the experiment with CSNK1A1 (compound concentrations: 100 nM and 1000 nM (sheet 'Samples'), CATDS: 7.5324168753573395E-2) it was 1730 nM; in the experiment with OPA1, 1570 nM; in the experiment with PRKD2, 384 nM; in the experiment with PRKD3, 377 nM. For the same compound, the potency estimated from few doses in the experiment on RIPK2 (CATDS: 9.3212886773084105E-2) was 776 nM; in the experiment with TGFBR1 (CATDS: 0.51991943788690098), 4.12 nM; in the experiment on TGFBR2, 1070 nM.

As to `Nc1nccc(-c2c(-c3ccc(F)cc3)ncn2CCCN2CCOCC2)n1` [SB-216385], the potency estimated from few doses was 1120 nM in the experiment with ACVR1B (compound concentrations: 100 nM and 1000 nM (sheet 'Samples'), CATDS: 6.1592389938983201E-2); 1440 nM in the experiment with AKT3; 2400 nM in the experiment on CIT; 712 nM in the experiment on CSNK1A1 (compound concentrations: 100 nM and 1000 nM (sheet 'Samples'), CATDS: 7.2342208976373404E-2); 86.6 nM in the experiment with CSNK1D (compound concentrations: 100 nM and 1000 nM (sheet 'Samples'), CATDS: 0.22591064083460399); 120 nM in the experiment on CSNK1E (compound concentrations: 100 nM and 1000 nM (sheet 'Samples'), CATDS: 0.181188642263544). For the same compound, the potency estimated from few doses in the experiment with MAPK10 was 493 nM; with MAPK14 (compound concentrations: 100 nM and 1000 nM (sheet 'Samples'), CATDS: 0.16940162518750301), 134 nM; in the experiment on MAPK9 it was 743 nM; with MAPKAPK2 (compound concentrations: 100 nM and 1000 nM (sheet 'Samples'), CATDS: 7.7439810634818695E-2) it was 601 nM; in the experiment with MYLK3, 703 nM; in the experiment with RIPK2 (CATDS: 6.8187313119451795E-2), 834 nM. Further, in the experiment with TGFBR1 (CATDS: 5.4047908089072998E-2), the potency estimated from few doses is 1770 nM.

On to `Nc1nc(-c2ccc(F)cc2)c(-c2ccc3ncccc3n2)s1` [GW785804X], for which the potency estimated from few doses was 57.9 nM in the experiment with ACVR1B (setting [1]); 997 nM in the experiment with CLK1; 1100 nM with CLK4; 2400 nM in the experiment with CSNK1E (setting [1]); 1970 nM in the experiment on DYRK1A; 2080 nM with ILK. Also, the potency estimated from few doses in the experiment on MAP2K1 was 1910 nM; with MAP2K2 it was 2060 nM; in the experiment with MAPK14 (setting [1]) it was 567 nM; in the experiment on MAPKAPK2 (setting [1]), 1410 nM; in the experiment on NNT, 164 nM; with PIP4K2C, 2210 nM. The potency estimated from few doses in the experiment on STK26 was 2330 nM.
